Results published in the supplement of paper PMC5407854, “Inhibitor of ppGalNAc-T3-mediated O-glycosylation blocks cancer cell invasiveness and lowers FGF23 levels” (eLife, 2017).
Over roughly 1,700 compounds, “T3 sensor activation Q score (MG/GFP ratio z-score vs DMSO controls)” has its median near 0.25; the highest 2% begin near 1.9. This is one part of a sample in which the highest values are shown more often than they occur.

Each molecule was assayed on ppGalNAc-T3 sensor (assay: T3 sensor activation Q score (MG/GFP ratio z-score vs DMSO controls) (SD units); higher = more sensor activation (inhibition of ppGalNAc-T3 glycosylation)). Settings: HEK293 sensor cells; 10 µM; 6 h.
Procedure: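 Cells were treated with compound at 10 uM for 6 h, then MG/GFP ratio was read by flow cytometry (10,000 cells per well, duplicate wells). Q = (R - R_neg)/SD_neg relative to DMSO vehicle controls; the signal rises when the glycosyltransferase is inhibited.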

Row | SMILES | T3 sensor activation Q score
1 | Clc1nnc2c3ccccc3ccn12 | 0.05
2 | Cc1c(-c2ccccc2)n(O)[n+]([O-])c1-c1ccccc1 | 0.7
3 | Nc1ccc(N=Nc2ccc(O)cc2)c(N)n1 | 1.5
4 | O=c1[nH]c(SCc2ccccc2[N+](=O)[O-])nc2nc[nH]c12 | 0.3
5 | NS(=O)(=O)c1ccc(NC(=S)NC(=O)c2ccco2)cc1 | 1
6 | CCOC(=O)c1nn(C)c2[nH]c(=O)n(C)c(=O)c12 | 0.15
7 | Cc1cc(C)c(C#N)c(Sc2nc(C)c([N+](=O)[O-])c(C)c2C#N)n1 | -0.15
8 | O=S1(=O)CSCS(=O)(=O)C1 | -0.85
9 | O=C(CC1C=Cc2ccccc2N1C(=O)c1ccccc1)c1ccccc1 (stereo not drawn) | -1.4
10 | CC(=O)CC(=O)Nc1ccc2ccccc2c1 | 1.25
11 | C(=N\n1cnnc1)/c1ccc2c(c1)CCC2 | 0.05
12 | OCc1nc2nc(Cl)c(Cl)nc2[nH]1 | -1.15
13 | CCOC(=O)Nc1cc2c(c(N)n1)N=C(c1ccccc1)CN2 | 4
14 | C=CCN=C(NC#N)SC | 0.05
15 | CCOC(=O)Cc1csc2nc(-c3ccccc3)nn12 | 0.25
16 | CCOC(=O)/C=C/c1ccc(C(=O)OCC)[nH]1 | -1.5
17 | CC1(C)N=C(N)NC(=NCCCOc2ccc([N+](=O)[O-])cc2)N1 | 0.35
18 | O=C(C(=O)c1cccnc1)c1cccnc1 | 1.75
19 | CCc1ccc(CCN2C(=O)c3ccccc3C2=O)nc1 | 0.1
20 | CN(CCC#N)c1ccc(/C=C(\C#N)c2cccc(C(F)(F)F)c2)cc1 | -0.05
21 | c1ccc(Nc2cccc3c(Nc4ccccc4)cccc23)cc1 | -0.45
22 | Nc1ccc2c(c1)Cc1cc(Cl)c(Cl)cc1-2 | -0.65
23 | CC(C)CC(NC(=O)OCc1ccccc1)C(=O)NC(Cc1c[nH]c2ccccc12)C(=O)O (stereo not drawn) | -0.85
24 | NC1(N2SC(S)=C3CCCC=C32)CCCCC1 | 0.75
25 | N#CC1=CC2CN(Cc3ccccc3)C1C1C(=O)N(c3ccccc3)C(=O)C21 (stereo not drawn) | 0.45
26 | O=C(Nc1ccc(Nc2ccncc2)cc1)c1ccc(Nc2ccnc3ccc([N+](=O)[O-])cc23)cc1 | 9.85
27 | CC1=CC2C(C(O)CC3(C)C2CC(C)C32OCOC23COCO3)C2(C)CC(=CO)C(=O)C=C12 (stereo not drawn) | -3.35
28 | Nc1ccc(C(=O)Nc2ccc(NC(=O)c3ccco3)c(O)c2)cc1 | 1.85
